# Rows were chosen to be rich in hits. Some 2.3% of all compounds tested hit in one or more screens of this group.
# TDP43 rescue – inhibitors of TDP-43 toxicity in yeast; Potency, µM (titrated, usually from 46.1 µM), most hits filed as activators; AID 652104; 410,000 compounds, 1.8% hits; TDP-43 expressing yeast growth rescue, BacTiter-Glo, 24 h; note: nearly all actives have a fitted effect of over 50% in size
#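 Growth rescue of TDP-43-toxic yeast measured as ATP luminescence (BacTiter-Glo). Cells grown to mid-log in raffinose, induced in galactose at OD600=0.02, exposed to compound 24 hr at 30 deg C.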
# aSyn yeast inh – inhibitors of alpha-synuclein toxicity in yeast; 370,000 compounds, 0.14% hits; Yeast expressing alpha-synuclein, growth rescue, BacTiter-Glo, 24 h; Potency, µM (series often up to 46.1 µM), usual class: activators; AID 652106; note: nearly all actives have a fitted effect of over 65% in size
#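 Readout is rescue of growth in alpha-synuclein-expressing yeast, so inhibitors of toxicity appear as activators. Growth after 24 hr at 30 deg C in galactose medium is quantified by luminescence.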
# BCR signal inh – chronic active BCR signaling inhibition; ABC-DLBCL IkBa-CBG/CBR reporter, luminescence ratio, 4 h; Potency, µM (doses to about 46.1 µM), most hits filed as inhibitors; 340,000 compounds, 0.05% hits; AID 493014; active = well fitted inhibition curve with a large enough effect in the signal ratio, with a control signal flat, not every such curve was filed as active; inconclusive = small, poorly fitted or top-dose-only effect, or effect the other way, or a change in a side signal; the % refers to the signal ratio
#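 Compounds up to 46 uM were incubated four hours with TMD8 cells whose green CBG68 luciferase is fused to IkappaBalpha; red CBR luminescence normalised the signal, and concentration-effect curves were fitted to fusion, red and ratio data.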
# FUS yeast rescue – suppressors of FUS proteinopathy in yeast; 390,000 compounds, 0.24% hits; Potency, µM (titrated, usually from 76.6 µM), most hits filed as activators; S. cerevisiae FUS-expressing, growth rescue, OD600, 24 h; note: nearly all actives have a fitted effect of over 55% in size
#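 Galactose (2%) drives FUS expression in yeast precultured in raffinose; seeding density OD 0.005. Test compounds incubated 24hr at 30C and 99% humidity before absorbance at 600 nm was measured.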
# Abeta rescue – restores growth of yeast expressing A-beta42 peptide | yeast expressing A-beta42, growth rescue, OD600, 48 h; response scale: 0% DMSO, 100% iron-clioquinol control | Potency, µM (top dose mostly 46.1 µM), actives largely listed as activators | 410,000 compounds, 0.063% hits | AID 1347071; note: nearly all actives have a fitted effect of over 55% in size
#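 Yeast A-beta toxicity model in growth medium with pinned compounds, 48 h at 30 C; growth read as absorbance at 600 nm. Normalized to FeCl3/clioquinol equimolar mix (positive) and DMSO (negative).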
# uPA generation – blocks generation of uPA at the cell surface; cell surface uPA generation assay, qHTS; Potency, µM (titrated, usually from 38.3 µM), most hits filed as inhibitors; 330,000 compounds, 0.31% hits; AID 540303; active = well fitted inhibition curve with a large enough effect; inconclusive = small, poorly fitted or top-dose-only effect; inactive = no such curve, though single readings can be large or run the other way; tested in mouse RAW 264.7 cells; note: nearly all actives have a fitted effect of over 55% in size
# Hits are given with their value; i = inactive; ? = inconclusive; nt = no result shown; [ ] = another dose, or the depositor's remark. Unless noted, calls come from the whole dose curve; as a rule, active = well fitted curve in the direction sought with a large enough effect; inconclusive = small, poorly fitted or top-dose-only effect, or another doubt; inactive = no such curve, though single readings can be large; an effect the other way counts as inactive or inconclusive.
SMILES,TDP43 rescue,aSyn yeast inh,BCR signal inh,FUS yeast rescue,Abeta rescue,uPA generation
O=C1C(Cc2ccccc2)Nc2ncnc(N3CCN(c4ccccc4)CC3)c2N1Cc1ccccc1 (stereo unspecified),i,i,i,i,i,i
CC(C)(C)OC(=O)NCCCCCc1cn([C@@H](CO)C(=O)NCCCCCCCCCCC(=O)N2CCN(C(=O)OC(C)(C)C)CC2)nn1,i,i,?,?,i,11µM
Cc1ccc(-c2nc3c4ccccc4n(CC(=O)NCc4ccc(F)cc4)c(=O)n3n2)cc1,i,nt,i,i,i,nt
COc1ccccc1CNC(=O)C(C)n1c(=O)cc(-c2ccccc2)c2c(C)nn(C)c21 (stereo unspecified),16µM,nt,nt,?,i,nt
COc1cccc(-c2cc(N3CCN(C(=O)c4ccoc4)CC3)n3nc(-c4cccc(Cl)c4)cc3n2)c1,3.55µM,i,nt,i,i,nt
CN=C1SC(CC(=O)NCCc2ccc(OC)c(OC)c2)C(=O)N1C (stereo unspecified),i,i,i,i,i,i
COc1ccc(/C=C/c2c([N+](=O)[O-])c(=O)n(C)c(=O)n2C)cc1OC,i,i,i,i,i,i
COc1ccc(NC(=O)CSc2nc(N)c3cc4c(nc3n2)CCCC4)c(OC)c1,i,i,i,32µM,i,nt
CC[C@@]12C(=O)N(c3cccc(C)c3)C(=O)N1[C@H](c1ccc(OC)cc1)[C@@H]1C(=O)N(C(C)(C)C)C(=O)[C@@H]12,i,i,i,i,i,i
COc1ccc(CCNc2ncnc3c2c(-c2ccccc2)cn3-c2ccc(Cl)cc2)cc1OC,?,nt,i,14µM,i,nt
COCCn1nnnc1CN(Cc1ccco1)Cc1cc2cc3c(cc2[nH]c1=O)OCO3,i,i,i,?,i,nt
Cc1ccsc1/C=C/C1=Cc2c(sc(NC(=O)CSc3n[nH]c(N)n3)c2C#N)C(C)(C)C1,i,i,i,25µM,i,nt
Cc1cc(C)n2nc(NCc3cccc(Br)c3)nc2n1,14µM,i,i,i,i,i
C[C@H](N)C(=O)NC[C@H]1O[C@@H](n2cnc3c(N)ncnc32)[C@H](O)[C@@H]1O,i,i,?,i,i,i
O=C1c2ccccc2C(=O)N1CCCc1nc2ccccc2c(=O)n1CCCn1ccnc1,i,i,?,i,i,i
Cc1ccc2nc(N3CCN(C(=O)CCCC(=O)O)CC3)nc(-c3ccccc3)c2c1,i,i,i,i,i,i
COC(=O)C1(C(=O)OC)C[C@H](/C=C/c2ccccc2)N(Cc2ccccc2OC)[C@@H]1c1ccccc1,i,i,nt,i,i,nt
O=S(=O)(Nc1ccccc1Cl)c1ccc(NS(=O)(=O)c2cccs2)cc1,i,i,i,i,i,i
COCCCNC(=O)Cc1c(C)c2cc3c(cc2oc1=O)OC(C)(C)CC3,i,i,?,i,i,?
C=C(C)n1c(=O)n(Cc2ccccc2C)c2ccccc21,11µM,i,i,i,i,i
COC(=O)c1ccccc1NC(=O)c1ccc2c(c1)CC(C)O2 (stereo unspecified),12.6µM,i,i,i,i,i
COc1ccc(-c2nc(C)c(CCNC(=O)c3cccc(C)c3)s2)cc1OC,22µM,i,nt,i,i,nt
CSc1ccc(S(=O)(=O)Nc2ccc(NC(C)=O)cc2)cc1,i,i,i,i,i,i
COCCCN(Cc1ccco1)C(=O)c1cc2c(s1)-c1ccccc1OC2,22µM,i,nt,?,i,nt
O=C(c1cnc(Cl)c(Cl)c1)N1CCC(Cc2ccccc2)CC1,13µM,i,i,i,i,i
SMILES,TDP43 rescue,aSyn yeast inh,BCR signal inh,FUS yeast rescue,Abeta rescue,uPA generation
CC1CCCN(C(=O)c2cc3c(Cl)nc4ccccc4c3s2)C1 (stereo unspecified),20µM,nt,nt,i,i,nt
COc1ccc(NC(=O)c2nc(C)c(C3(C)CC(c4cccnc4)=NO3)s2)cc1 (stereo unspecified),?,i,?,i,i,1.6µM
COc1cccc(CNC(=O)CSCc2cnn(-c3ccccc3)c2-n2cccc2)c1OC,?,i,i,i,i,i
COc1ccc(NC2=C(Cl)C(=O)N(c3ccccc3)C2=O)c(OC)c1,i,i,?,i,i,i
Nc1nnc(SCc2cccc(C(F)(F)F)c2)s1,i,i,i,i,i,i
Cc1ccc(S(=O)(=O)Nc2cccc3cccnc23)cc1,35µM,?,?,i,i,i
COc1cc(F)ccc1-c1csc(C(O)c2ccc(F)cc2)n1 (stereo unspecified),?,i,nt,i,?,nt
CCCCC(=O)NC(=S)NNC(=O)CC#N,i,i,?,i,i,i
CCCCn1c(=O)c2ccccc2n2c(=S)[nH]nc12,?,i,i,i,i,nt
COC(=O)N1C(=O)[C@](CC(C)C)(c2ccccc2)N1C(=O)OC,?,i,?,i,i,?
COC(=O)C1C(c2ccccc2)C(C(=O)N2CCOCC2)C1c1ccccc1 (stereo unspecified),i,i,i,i,i,i
Cc1csc(NC(=O)c2ccc(N3CCCC3=O)cc2)n1,i,i,?,i,i,2.82µM
Cc1ccccc1NC1=C(Cl)C(=O)OC1OC(=O)c1ccccc1C (stereo unspecified),20µM,i,?,i,i,i
CSc1nnc2c(n1)c(C)nn2-c1cccc(C)c1,12.6µM,i,i,i,i,i
Cc1nnc(-c2cccc(Br)c2)c2cn(-c3ccccc3Cl)nc12,10µM,i,?,i,i,i
CN(C)c1ccc(C(=S)N2CCCCCC2)cc1,i,i,i,i,i,nt
Nc1nc2cc(S(=O)(=O)NC3=NCCCCC3)ccc2s1,i,i,i,i,i,i
O=C(CCc1ccccc1)Nc1ccc(F)cc1F,i,i,?,i,i,i
CC(C)(C)S(=O)N1Cc2cc(C(=O)NCc3ccc(Oc4ccccc4)cc3)nc(-c3cccc(-c4cc5ccccc5o4)c3)c2[C@H]1CCO (stereo partly specified),i,i,nt,?,i,nt
CC(C)COc1ccc(N)cc1OCC(C)C,11.2µM,i,i,?,i,i
Cc1cc(C(=O)CSc2nnc(-c3ccccc3)n2C)c(C)n1C,i,i,?,i,i,nt
CC[C@@H]1C(c2ccc(F)cc2)=NN(c2ccc(Br)cc2)[C@H]1C(=O)N1CCOC1=O,14.1µM,i,i,i,i,i
Cc1nc2ccn(Cc3ccco3)c(=O)c2cc1C(=O)NCc1ccccc1F,i,nt,nt,i,i,nt
O=C(CSc1nc(N2CCOCC2)nc(N2CCOCC2)n1)Nc1ccc(Cl)cc1Cl,i,i,i,nt,i,i
Clc1ccc(C[n+]2csc3ccccc32)cc1,25µM,i,i,nt,i,i
CCOC(=O)c1oc2cc(O)cc(C)c2c1C,?,i,nt,nt,i,i
COc1ccccc1NS(=O)(=O)c1ccc(-c2cnc(C3CC3)o2)cc1,i,i,?,i,i,?
COC(=O)C1=C(N)OC2=C(C(=O)CCC2)C1c1cccs1 (stereo unspecified),i,i,?,i,i,i
Cc1cc(C)nc(Nc2ccc(C)c([N+](=O)[O-])c2)n1,20µM,i,i,i,i,i
O=C(CCSCc1cccc(Cl)c1)NCc1ccc(F)cc1Cl,22.4µM,nt,i,i,?,nt

# Screening data as filed in PubChem.
